Assay results taken from PubChem BioAssay (NCI).
About 79,000 compounds went through this panel and 15% of them were active in at least one assay; those are over-represented in the sample as a whole. Active and inactive are the calls of the source. No stated cut-off is given here; in the data, active means growth inhibition above about 70%; inactive means the rest.

Experiment: NCI Yeast Anticancer Drug Screen. Data for the mlh1 rad18 strain (AID 175)
Conditions: S. cerevisiae mlh1 rad18 strain growth inhibition; at 50.0 µM; stronger effect = higher value
How it was run: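 A repair-deficient yeast strain is exposed to test compound, and growth is scored relative to vehicle-treated controls.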

| SMILES | growth inhibition |
| --- | --- |
| COc1cccc(C2=NC(C(C)C)CO2)c1OC (stereo not given) | -4.35% (inactive) |
| CC(N)CCN (stereo not given) | 1.55% (inactive) |
| NNC(=O)c1c[nH]c2ccccc2c1=O | 5.4% (inactive) |
| CCOC(=O)C(Cc1c[nH]c2ccccc12)NC(C)=O (stereo not given) | 19.2% (inactive) |
| COc1ccc(C2c3cc4c(cc3OC(N3CCOCC3)C2C)OCO4)cc1 (stereo not given) | -57.2% (inactive) |
| COC(C)CC(=O)O (stereo not given) | -4.9% (inactive) |
| O=C(c1ccc(Cl)c(Cl)c1)n1c2ccccc2c2ccccc21 | 2.4% (inactive) |
| CCOC(=O)NC(=S)Nc1cn(C)cc1[N+](=O)[O-] | 11.7% (inactive) |
| O=C(O)c1c(Br)c(Br)c(Br)c(Br)c1C(=O)Nc1ccc(Cl)c(Cl)c1 | -21% (inactive) |
| CN(C(=O)CCC1OCCO1)c1cc([N+](=O)[O-])ccc1OCc1ccccc1 | 15.2% (inactive) |
| OC(CN1CCc2ccccc2C1)c1ccccc1 (stereo not given) | 35.8% (inactive) |
| OC(CNc1ccc(Cl)cc1)CN1CCOCC1 (stereo not given) | 42% (inactive) |
| O=C1CSC2=NC3=C(COC/C3=C\c3ccc(F)cc3)C(c3ccc(F)cc3)N12 (stereo not given) | 31.2% (inactive) |
| CC(CCC(=O)CS(C)=O)C1CCC2C3CCC4CCCCC4(C)C3CCC12C (stereo not given) | 0.95% (inactive) |
| O=C(C(c1ccccc1)C(F)(F)F)N1CCCC1 (stereo not given) | 0.6% (inactive) |
| CN(N)c1cnn(-c2ccccc2)c(=O)c1Cl | -36.6% (inactive) |
| C=CCCCCCCCCC(=O)N1CCN(C)CC1 | 27.6% (inactive) |
| CC(=O)Nc1cccnc1 | -2.45% (inactive) |
| C[C@@H]1C(=O)OCC2=C3C[C@@H](CC[C@@]3(C)C=CC2=O)[C@H](C)C(=O)OCC2=C3C[C@H]1CC[C@@]3(C)C=CC2=O | 20.8% (inactive) |
| NC(=O)c1cn[nH]c1N | 0.55% (inactive) |

| SMILES | growth inhibition |
| --- | --- |
| Cc1ccccc1S(=O)(=O)NSc1ccccc1[N+](=O)[O-] | 25.7% (inactive) |
| O=C(O)c1ccc2sc3ccccc3c(=O)c2c1 | 39% (inactive) |
| O=c1[nH]cc(C(F)(C(F)(F)F)C(F)(F)F)c(=O)[nH]1 | -36.8% (inactive) |
| CC(=O)Nc1ccc(C(=O)NN2C(=O)C(Cl)C2c2ccccc2O)cc1 (stereo not given) | -32.9% (inactive) |
| S=C(Nc1ccccc1)c1ccccc1 | 16.1% (inactive) |
| CCCCNS(=O)(=O)CCCC | -9.8% (inactive) |
| OC1=CC(=S)NC2CCCCC12 (stereo not given) | 49.8% (inactive) |
| CCC(=O)/C=C/C1=C(C)CCCC1(C)C | -13.4% (inactive) |
| C=C1C(=O)OC2C1CCC(C)=C1C(=O)C=C(C)C12 (stereo not given) | -16.2% (inactive) |
| CCCCCCCCCCCCCCCCCC(=O)N/N=C/c1ccccc1 | -5.55% (inactive) |
| O=C(O)c1ccc(C2COc3ccc(Cl)cc3C2)cc1 (stereo not given) | -24.2% (inactive) |
| CC(C)Oc1ccc(CCOC(=O)Nc2cccc3ccccc23)cc1 | 9.5% (inactive) |
| O=[N+]([O-])c1ccc(-c2nc3ccncc3[nH]2)cc1 | -12.6% (inactive) |
| CCOC(=O)C(Cc1ccccc1Cl)(Cc1ccccc1Cl)c1ccccc1 | 1.3% (inactive) |
| CCCCN(CCCC)CC(O)c1cc(-c2ccc(Cl)cc2)nc2c(Cl)cc(Cl)cc12 (stereo not given) | 28.9% (inactive) |
| CCCC(O)CNCc1ccc2ncccc2c1 (stereo not given) | -23.4% (inactive) |
| O=S(=O)(Oc1ccc(Cl)cc1)c1cccc(S(=O)(=O)Oc2ccc(Cl)cc2)c1 | 1.8% (inactive) |
| COP(=O)(OC)C1c2cc(Cl)ccc2-c2c(Cl)cc(Cl)cc21 (stereo not given) | 68.8% (inactive) |
| CC(=O)Oc1ccc(-c2ccccc2)cc1 | 26.3% (inactive) |
| NNC(=O)C1=NN(c2ccccc2)C(=O)C1 | 42.1% (inactive) |
